Results as given in PubChem BioAssay (NCATS).
Inconclusive results are not listed. Active and inactive are the calls of the source. Calls follow the shape of the dose curve; as a rule, active = well fitted inhibition curve with a large enough effect; inconclusive = small, poorly fitted or top-dose-only effect; inactive = flat fitted curve, though single readings scatter.

test system: HEK293T; test: qHTS assay to identify novel small-molecules to repurpose for Merkel cell carcinoma treatment (AID 1296009); conditions: MCC and control cell lines, CellTiter-Glo viability, 72 h; series mostly up to 44.8 µM; also: nearly all actives have a fitted effect of over 60% in size
Outline: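 72 hr, 37 degree celsius; NPC 8-pt / MIPE 11-pt dose response; compound pinned in DMSO; CellTiter-Glo, 10 min RT, luminescence; normalized to no-cell and DMSO controls.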

Compound | outcome
CC(C)CC(=O)OC[C@H]1O[C@@](COC(=O)CC(C)C)(O[C@H]2O[C@H](CO)[C@@H](O)[C@H](O)[C@H]2O)[C@@H](OC(=O)CC(C)C)[C@@H]1OC(=O)CC(C)C | inactive [at 17.4 µM]
NC(=O)c1cccc(-c2cc(O)cc(OC(=O)NC3CCCCC3)c2)c1 | inactive [at 17.4 µM]
CC1(C)CC(=O)N(CCCCN2CCN(c3ncccn3)CC2)C(=O)C1 | inactive
C[C@H](NCc1ccc(OCc2ccccc2F)cc1)C(N)=O | inactive
C[C@@H]1C(=O)O[C@H]2CC34[C@H]5C[C@@H](C(C)(C)C)C36[C@@H](OC(=O)[C@@H]6O)OC4(C(=O)O5)[C@]21O (stereo partly drawn) | inactive
CC1CCC2(NC1)OC1C(=O)C3C4CCC5CC(O[C@@H]6O[C@H](CO)[C@@H](O)[C@H](O)[C@H]6O[C@@H]6O[C@@H](C)[C@H](O)[C@@H](O)[C@H]6O)CCC5(C)C4CCC3(C)C1C2C (stereo partly drawn) | inactive [at 17.4 µM]
Cc1nn(C)c(COc2ccc(N3CCN(S(=O)(=O)N(C)C)CC3)cc2)c1-c1cccc2c(CCCOc3cccc4ccccc34)c(C(=O)O)n(CCN3CCOCC3)c12 | inactive
C/C=C(\C)C(=O)O[C@H]1[C@H](O)[C@]2(COC(C)=O)[C@H](O)C[C@]3(C)C(=CCC4[C@@]5(C)CC[C@H](O[C@@H]6O[C@H](C(=O)O)[C@@H](O[C@@H]7O[C@H](CO)[C@@H](O)[C@H](O)[C@H]7O)[C@H](O)[C@H]6O[C@@H]6O[C@H](CO)[C@@H](O)[C@H](O)[C@H]6O)[C@](C)(CO)C5CC[C@]43C)[C@@H]2CC1(C)C (stereo partly drawn) | inactive [at 9.27 µM]
